According to PubChem BioAssay AID720517 (National Center for Advancing Translational Sciences (NCATS), 2013):
Records with an inconclusive call do not appear. Unmarked numbers belong to inactive results. Calls come from the whole dose curve; as a rule, active = well fitted activation curve with a large enough effect; inconclusive = small, poorly fitted or top-dose-only effect; inactive = flat fitted curve, though single readings scatter.

Assay: qHTS for Inhibitors of Cell Surface uPA Generation: FP59 Counterscreen for Cherry-picked Compounds; note: 0% is about no effect
Conditions: FP59 anthrax toxin cytotoxicity counterscreen, cells; series mostly up to 115 µM; activity (protection from FP59): at the top concentration

SMILES	activity (protection from FP59) [%]
COc1ccc(OC)c(N2C(=O)CC(Cc3cc(C)cc(C)c3)C2=O)c1 (configuration not stated)	-1.31
COc1ccc(CCNC(=O)Cn2c(=O)n(-c3cc(F)ccc3F)c(=O)c3sccc32)cc1OC	-1.16
CC(C)(C)OC(=O)NCCCCCNC(=O)c1[nH]cnc1C(=O)Nc1ccc(Cl)cc1	-1.08
O=C(CNS(=O)(=O)c1ccc(F)cc1)Nc1ccccc1	-1.19
CCCCCCCCCOC(=O)C1N2C(=O)[C@@H](NC(=O)COc3ccccc3)[C@H]2SC1(C)C (some centres not stated)	-0.421
Cn1cccc1Cc1nnc(SCC(=O)Nc2ccc3c(c2)OCCO3)n1-c1ccc(F)cc1	-1.19
C=CCNC(=S)NCC=C	-1.33
O=C(C[C@H]1C[C@H](C(=O)N2CCOCC2)[C@@]2(CCC3CCCC3)c3[nH]c4cc(-c5ccco5)ccc4c3CCN2C1=O)NCc1cccc(C(F)(F)F)c1	13.9
Cc1cccc(N2CCN(Cc3ccc(Br)o3)CC2)c1C	-1.14
CCc1cc(CC)c(/C=N/NC(N)=O)c(CC)c1	-1.38
Cc1nc(NC(=O)CSc2nnc(C3CC3)n2C)sc1C(=O)N(C)C	-1.35
COc1ccc(S(=O)(=O)N2CCOCC2)cc1NC(=O)CN1C(=O)NC2(CCCC2)C1=O	-1.31
Cc1ccc(CC2CC(=O)N(c3cc(C)ccc3C)C2=O)cc1 (configuration not stated)	-1.38
CCC1(C)NC(=O)N(CC(=O)Nc2sc3c(c2C(N)=O)CCC3)C1=O (configuration not stated)	-0.768
O=C(CN1CCCC1)Nc1cccc(Cl)c1Cl	-1.42
CCCOC(=O)CSC1=C(C#N)C(c2ccccc2Cl)CC(=O)N1 (configuration not stated)	-1.15
Cc1cc(C)c(NC(=O)Cn2nnc(C(=O)NCc3ccc4c(c3)OCO4)c2N)c(C)c1	0.198
